Experimental data taken from PubChem BioAssay (NCI).
This is part of a sample that, as a whole, favours compounds with a hit. Of some 83,000 tested, about 20% had one in any assay.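 Percent growth is the endpoint: 0 to 100 indicates growth inhibition (40 means 60% inhibition), 0 means no net growth, and negative values indicate cell death.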 Unmarked numbers belong to inactive results. The source made the active and inactive calls. The calls were made as follows: active = growth percent below 10; inactive = the rest.

Assays:
Assay in all cases: NCI-60 one-dose screen, 48 h (100 = growth as untreated, 0 = no growth, -100 = all killed)
Settings in all cases: 10 µM unless noted
SK-MEL-2 melanoma = system: SK-MEL-2 melanoma
EKVX NSCLC = system: EKVX NSCLC
SN12C renal = system: SN12C renal
UO-31 renal = system: UO-31 renal
TK-10 renal = system: TK-10 renal
ACHN renal = system: ACHN renal
CAKI-1 renal = system: CAKI-1 renal
A498 renal = system: A498 renal
CCRF-CEM leukemia = system: CCRF-CEM leukemia
MOLT-4 leukemia = system: MOLT-4 leukemia

Row | SMILES | growth (SK-MEL-2 melanoma) | growth (EKVX NSCLC) | growth (SN12C renal) | growth (UO-31 renal) | growth (TK-10 renal) | growth (ACHN renal) | growth (CAKI-1 renal) | growth (A498 renal) | growth (CCRF-CEM leukemia) | growth (MOLT-4 leukemia)
1 | c1ccc([P+](c2ccccc2)(c2ccccc2)c2ccc3c4ccc([P+](c5ccccc5)(c5ccccc5)c5ccccc5)c5cccc(c6cccc2c63)c54)cc1 | 18.6% | 12.8% | 10.5% | 39.4% | 52.2% | 41.3% | 40.3% | -11.3% (active) | 26.5% | 23.2%
2 | COc1ccc(/C=C(\C#N)n2nnc3ccc(Cl)cc32)cc1 | 62.9% | 90% | 52.4% | 50.2% | 77.6% | 45.6% | 46.3% | 79.7% | 45.5% | 83.7%
3 | COC(=O)c1cc(N=C2NC(=O)/C(=C/C=C/c3ccccc3)S2)ccc1O | 74.1% | 53.7% | 38.6% | 53.8% | 53.2% | 46.5% | 29% | 17.6% | 20.7% | 31.7%
4 | c1ccc(-c2oc(-c3ccccc3)c(CN3CCCCC3)c2CN2CCCCC2)cc1 | 48.4% | 41% | 31.2% | 18.5% | 42.2% | 44.9% | 38.1% | 17.5% | 24.1% | 15.2%
5 | N#Cc1ccc2c(c1)C(=O)c1c-2n(CCCN)c(=O)c2cc([N+](=O)[O-])ccc12 | -52.2% (active) | -88% (active) | -100% (active) | -100% (active) | -100% (active) | -100% (active) | -91.4% (active) | -39.3% (active) | -72.6% (active) | -62.2% (active)
6 | CC1CCc2c(C(=O)Nc3ncc(Cc4cccc([N+](=O)[O-])c4)s3)csc2C1 (stereo not given) | 52.7% | 25.6% | 41.7% | 32.4% | 46.7% | 30.5% | 19.2% | 10.7% | 16.8% | 26%
7 | COC1=CC(c2ccc[nH]2)=N/C1=C\c1[nH]c(C)c(C(=O)OC(C)C)c1C | -61.6% (active) | -41.9% (active) | -2.47% (active) | -87.5% (active) | 3.42% (active) | -82.9% (active) | -32.4% (active) | -37.8% (active) | 13.5% | -5.6% (active)
8 | CCN(CC)S(=O)(=O)c1ccc(S(=O)(=O)N2CCC[C@@H](C(=O)N3CCN(c4nc(C(C)C)no4)CC3)C2)cc1 | 94.6% | 55.1% | 84.9% | 58.6% | 74.5% | 68.5% | 58.4% | 6.31% (active) | 63.7% | 61.1%
9 | Oc1c(Br)cc(Br)c2ccc(Cn3cc(-c4ccc(C(F)(F)F)cc4)nn3)nc12 | 90.9% | 83.6% | 71% | 63.5% | 99.1% | 26.4% | 13.2% | 96.8% | 2.97% (active) | 11.3%
10 | NC(=O)CSc1oc(-c2ccccc2)nc1S(=O)(=O)c1ccc(Br)cc1 | 99.2% | 95.4% | 65.7% | 59.7% | 82.1% | 64.4% | 87.9% | 61.4% | 110% | 89.2%
11 | Cc1ccc(C)n1-c1ccccc1-n1c(C)ccc1C | 108% | 92.5% | 93.5% | 98.1% | 128% | 102% | 71.7% | 97.9% | 124% | 78.7%
12 | COc1cc2c(cc1OCCCN1CCN(CCCOc3cc4c(cc3OC)C(=O)N3CC(F)(F)C[C@H]3C=N4)CC1)N=C[C@@H]1CC(F)(F)CN1C2=O | 90.6% | 197% | 54.7% | 82.4% | 115% | 78.3% | 35% | 86.1% | -28.2% (active) | 26.9%
